Screens as filed in PubChem.
Many of the other results were omitted from the sample, so hits are more common in it than they were.
Tgondii IFNg – blocks Toxoplasma gondii growth in the presence of IFN-gamma; Toxoplasma gondii growth in IFN-gamma-treated host cells; hits give low values; activity change, negative = inhibition, % (no concentration beside the values); 69,000 tested, 3.8% active; AID 1259416; in the data active means activity change below about -70%, passing the limit was not always enough;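 further: host cells are HeLa cells infected with Toxoplasma gondii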
The depositor's hits bear a star; i = inactive; ! = not active in a repeat.

SMILES	Tgondii IFNg
Cc1cccnc1CN(C)C(=O)c1cc(CC(C)C)nc(N)n1	-9
Cc1oncc1C(=O)N1CCC2(CC1)CCN(c1ncccn1)C2	-43
C=CCN1CCN(C)C2(CCN(C3CCOC3)CC2)C1=O (stereo not drawn)	178
CC[C@@H]1C(=O)N(C)c2cnc(Nc3ccc(C(=O)NC4CCN(C)CC4)cc3OC)nc2N1C1CCCC1	-76*
Cc1cnc(CN(C)C(=O)CCC(=O)NC2CCCC2)[nH]1	-33
COc1ccc(Nc2nc(-c3nnc(-c4ccc(C)cc4)o3)nc3ccccc23)cc1Cl	277
CN1CCC2(CCCN(C(=O)C3(S(=O)(=O)c4ccccc4)CC3)C2)C1 (stereo not drawn)	1
CN(C)S(=O)(=O)CCNC(=O)C(=O)N1CCc2ccccc21	-1
COc1cccc(-c2nc(C)c(-c3ccc(SCc4ccccn4)nn3)s2)c1	129
CCOc1ccccc1C(=O)NCCc1csc(-c2ccc(Cl)cc2)n1	-80*
CC(C)c1ccc(NC(=O)Cn2ncc3c(N4CCN(c5ccccn5)CC4)ncnc32)cc1	-43
O=C(c1ccc(F)cc1)N1CCC2(CC1)CC(Oc1cccnc1)C2	-15
COCCC(=O)c1cc(-c2cnc(-c3cccnc3)nc2)cn1C	-39
CCOc1ccc(NC(=O)C(=O)NCCc2sc(-c3ccc(F)cc3)nc2C)cc1	-4
COCCOCC(=O)N1CCOC(c2ccc(Cl)c(Cl)c2)C1 (stereo not drawn)	0
Cc1nc(C2CCN(S(=O)(=O)N(C)C)C2)ncc1C(=O)Nc1ccc(Cl)cc1 (stereo not drawn)	12
Cc1oc(-c2ccc(C(=O)NC3CCS(=O)(=O)C3)cc2)nc1CN1CCN(c2ccccc2)CC1 (stereo not drawn)	73
C[C@@H]1CCCCO[C@H](CN(C)S(=O)(=O)c2ccc(Cl)cc2)[C@@H](C)CN([C@@H](C)CO)C(=O)c2cc(NC(=O)Nc3ccc(C(F)(F)F)cc3)ccc2O1	-20
O=C(c1ccccc1)N1CCc2c([nH]c3ccccc23)C1c1ccc(F)cc1 (stereo not drawn)	-85*
O=C(CSc1nnc(C2CCCCC2)n1-c1ccccc1)NCc1ccccc1	-40
COC(=O)[C@H]1[C@H]2C[C@@H]3c4[nH]c5ccccc5c4CCN3C[C@H]2C[C@@H](OC(=O)c2cc(OC)c(OC)c(OC)c2)[C@@H]1OC	-13
O=C(NC1CCN(c2cnccn2)CC1)c1ccccc1C1CCNC1 (stereo not drawn)	3
CN(C)S(=O)(=O)c1ccc2c(c1)cc(C(=O)NCCCN1CCCC1)n2C	-14
Cc1ccc(-c2nnc(-c3nc(NCc4cccc(C)c4)c4ccccc4n3)o2)cc1	24
Cc1cc(C)n(Cc2nc(-c3ccc(NC(=O)c4ccc(C)c(C)c4)cc3)oc2C)n1	-88*
SMILES	Tgondii IFNg
Cc1c(C(=O)NCc2cccnc2N2CCOCC2)n(C)c2c(C)cccc12	-8
COc1ccc(C(=O)N2CCN(c3cnn(C)c(=O)c3Cl)CC2)cc1OC	0
CS(=O)(=O)c1ccc(-c2cc(N)nc3[nH]ccc23)cc1	4
CN(C)CCCN1c2ccccc2CCc2ccc(Cl)cc21	-70*!
Cn1ccnc1-c1cnc(NCc2ccccn2)nc1-c1ccco1	26
O=C(Nc1cccnc1)c1sc2cc(Cl)ccc2c1Cl	-10
O=C(Nc1nc(-c2ccccn2)cs1)c1ccccc1CN1CCCCC1	-14
Cc1ccc(CN2CCC(c3cc4c(ncn4C(C)C)c(N4CCCC4)n3)CC2)o1	-54
Cc1ccc2c(c1)C(CC(=O)N1CCN(C)C3(CCN(C)CC3)C1)C(=O)N2 (stereo not drawn)	1
O=C(NC1CCN(CCCCC2(C(=O)NCC(F)(F)F)c3ccccc3-c3ccccc32)CC1)c1ccccc1-c1ccc(C(F)(F)F)cc1	-74*
O=C(c1ccco1)N1CCCC2(CC(Oc3cccnc3)CO2)C1 (stereo not drawn)	-67
O=c1c2ccccc2oc2ccccc12	15
COc1ccc(CNC(=O)Cn2ncc3c(N4CCOCC4)ncnc32)c(OC)c1	43
c1nc2c(c(N3CCOCC3)n1)CCNCC2	76
O=C(c1ccsc1)N1CCC2(CC1)Cc1ccccc1CNC2=O	-31
CCCOC(=O)N1CCC(c2nn(C)c(=O)n2Cc2ccccc2)CC1	-1
Cc1[nH]n(C(N)=S)c(=O)c1N=Nc1cc(-c2ccc(Br)cc2)[nH]n1	178
O=C(CC1=CCNCC1)N1CC[C@@H](c2ccc3ccccc3c2)[C@H](O)C1	101
CNC(=O)c1cccnc1-c1ccc(CO)cc1	4
O=C(Nc1nc(-c2ccccc2)cs1)C1CCCN1C(=O)OCc1ccccc1 (stereo not drawn)	107
O=C(Nc1ccc2c3c(cccc13)CC2)c1nc(-n2cnnc2)n[nH]1	-80*
FC(F)(F)Oc1ccc(OCc2n[nH]c(=S)o2)cc1	-35
CC(=O)N1CCC2(CC1)OC(=O)C(C)=C2C(=O)N1CCc2ccccc2C1	75
CCOc1ccc(C2c3[nH]c4ccccc4c3CCN2C(=O)c2ccc(C)cc2)cc1 (stereo not drawn)	-95*
COC1C=COC2(C)Oc3c(C)c(O)c4c(c3C2=O)C2(C=C(NC(=O)/C(C)=C\C=C/C(C)C(O)C(C)C(O)C(C)C(OC(C)=O)C1C)C4=O)OCC(=O)O2 (stereo not drawn)	14
SMILES	Tgondii IFNg
CCn1c(C)cc(C)c(C(=O)N2CCC(O)(c3ccc(C)cn3)CC2)c1=O	-3
NS(=O)(=O)c1ccc(NC(=O)c2ccc(C34CC5CC(CC(C5)C3)C4)o2)cc1	-14
N#Cc1c(NC(=O)C2CC(c3cccc(Br)c3)=NO2)sc2c1CCC2 (stereo not drawn)	-20
COc1ccc(-c2nc(C)c(CCNS(=O)(=O)c3ccc(-c4ccccc4)cc3)s2)cc1OC	-118*
Cc1ccc(C(=O)Nc2ccc(-c3nc(Cn4nc(C)c(C)c4C)c(C)o3)cc2)cc1	-88*
C[C@@H]1CN(Cc2ccccc2F)CCN1CC(=O)Nc1ccc(N2CCCCCC2)cc1	444
COc1ccc(S(=O)(=O)N(C)C[C@H]2Oc3c(NC(=O)c4nc5ccccc5s4)cccc3C(=O)N([C@@H](C)CO)C[C@H]2C)cc1	-82*
O=C(Cn1ccnc1-c1ccccc1)N1CCCC2(CCNCC2)CC1	8
CCCCOc1ccccc1-c1cc2c(=O)n(Cc3nc(-c4ccc(OCC)cc4)oc3C)ccn2n1	140
COc1ccc(C(C)NC(=O)c2c3c(nn2C)CCCC3)cc1F (stereo not drawn)	-77*
Cc1ccc(OCc2nc(Cc3nc(-c4ccccc4)oc3C)no2)cc1	-63
Cc1cccc(S(=O)(=O)N2CC3CCC2C3Oc2cccnc2)c1 (stereo not drawn)	-27
C=CCc1c(C)nc(SC)nc1Nc1ccc(C(=O)O)cc1	-7
O=S(=O)(c1cccc(Cl)c1Cl)N1CCCC2(CCNC2)C1 (stereo not drawn)	1
O=C(c1cccnc1)N1CCN2C[C@H](OCc3ccccn3)C[C@@H]2C1	6
COc1cc(OC)cc(C(=O)N2CCC(C)(C(=O)NCc3ccc(F)cc3F)CC2)c1	5
O=C(O)Cn1cnc2ccccc2c1=O	0
CC(C)(C)c1cc2nc(C(F)(F)F)cc(N3CCN(C(=O)c4ccccc4)CC3)n2n1	-86*
C[C@@H]1CC[C@]2(C(=O)O)CC[C@]3(C)C(=CCC4[C@@]5(C)CC[C@H](O)C(C)(C)C5CC[C@]43C)C2[C@H]1C (stereo partly drawn)	10
CCCCC(=O)Nc1ccc(-c2nc(-c3ccccc3)co2)cc1	5
O=C(c1ccco1)N1CCOCC2(CCN(c3ncccn3)C2)C1 (stereo not drawn)	65
FC(F)(F)c1oc(-c2ccc(Cl)cc2)cc1-c1nnc(-c2ccco2)o1	38
O=C(Cc1ccccc1)Nc1ccc(Cl)cc1	-60
Cc1sc2ncn3c(SCC(=O)NCc4ccccc4)nnc3c2c1C	-13
O=C(c1ccccc1F)N1CCC2(CCCN2c2ncccn2)CC1	-6
CC(=O)N1CCC2(CCC(N3CCC(Cn4cccn4)CC3)CC2)CC1	6
Cc1ccc2cccc(N3C(=O)Nc4ccccc4N3O)c2n1	181
Cn1nccc1-c1cnc2n1CCNC21CCN(C(=O)CC(F)(F)F)CC1	34
O=C(CCNc1n[nH]c(=O)[nH]c1=O)NCc1ccco1	-6
